In PubChem BioAssay (Tox21):
Records with an inconclusive call do not appear. Activity calls are given as the source filed them. Unless noted, the call rests on the fitted dose curve; in most records, active means well fitted curve in the direction sought with a large enough effect in the repeat runs; inconclusive means weak or mixed curves; inactive means no such curve, though single readings can be large; an effect the other way counts as inactive or inconclusive.

Key:
[1] = qHTS assay to identify small molecule antagonists of the estrogen related receptor (ERR) signaling pathway from Tox21 library - cell viability counter screen (AID 1224834); further: nearly all actives have a fitted effect of over 30% in size; further: potency means the concentration at half of the fitted maximal effect
Method in brief: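 ERR reporter cells, 2,000 per well, rested 6 h, then exposed to compound in DMSO for 17.5 hours at 37 C. Viability read as fluorescence after 30 min with CellTiter-Fluor.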

[2] = biological target: Luciferin 4-monooxygenase (Photinus pyralis) (UniProt P08659); assay: qHTS assay to identify small molecule inhibitors of firefly luciferase (AID 1224835); further: nearly all actives have a fitted effect of over 25% in size; further: potency means the concentration at half of the fitted maximal effect
Method in brief: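 Inhibition of purified Photinus luciferase is measured by luminescence. Substrate levels (D-luciferin, ATP) sit at their KM values. Each compound is tested in a concentration series.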

[3] = qHTS assay to identify small molecule agonists of the constitutive androstane receptor (CAR) signaling pathway - cell viability counter screen (AID 1224836); further: nearly all actives have a fitted effect of over 45% in size; further: potency means the concentration at half of the fitted maximal effect
Method in brief: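 Viability read-out: CellTiter-Fluor fluorescence after 23 h compound exposure at 37 C/5% CO2 in double-stable HepG2-CYP2B6-hCAR cells, with PK11195 present at 0.75 uM final; compounds tested in 15-point titration.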

[4] = qHTS assay to identify small molecule antagonists of the constitutive androstane receptor (CAR) signaling pathway - cell viability counter screen (AID 1224837); further: nearly all actives have a fitted effect of over 45% in size; further: potency means the concentration at half of the fitted maximal effect
Method in brief: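 HepG2 cells stably carrying hCAR and CYP2B6-2.2kb reporter, stimulated with 50 nM CITCO and compounds at 15 concentrations for 23 h at 37 C. Viability measured by CellTiter-Fluor fluorescence.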

[5] = biological target: Nuclear receptor subfamily 1 group I member 3 (Homo sapiens) (UniProt Q14994); assay: qHTS assay to identify small molecule antagonists of the constitutive androstane receptor (CAR) signaling pathway (AID 1224838); further: nearly all actives have a fitted effect of over 40% in size; further: potency means the concentration at half of the fitted maximal effect
Method in brief: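 HepG2 cells stably carrying hCAR and a CYP2B6-2.2kb luciferase reporter, seeded 4 hrs before compound (15 concentrations). Stimulated with 50 nM CITCO for 24 hr at 37 C. ONE-Glo luminescence read after 30 min at room temperature.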

[6] = biological target: Nuclear receptor subfamily 1 group I member 3 (Homo sapiens) (UniProt Q14994); assay: qHTS assay to identify small molecule agonists of the constitutive androstane receptor (CAR) signaling pathway (AID 1224839); further: nearly all actives have a fitted effect of over 15% in size; further: potency means the concentration at half of the fitted maximal effect
Method in brief: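 Luminescence read-out (ONE-Glo, 30 min, room temperature) from double-stable HepG2-CYP2B6-hCAR cells exposed 24 h to 15-point compound series in presence of 0.75 uM PK11195 final.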

[7] = qHTS assay to identify small molecule antagonists of the estrogen related receptor signaling pathway with the pleiotropic PPARgamma coactivator (PGC) from Tox21 10K library - cell viability counter screen (AID 1224840; active means well fitted cell-killing curve with a large enough effect in the repeat runs, not every such curve was filed as active; further: nearly all actives have a fitted effect of over 40% in size; further: potency means the concentration at half of the fitted maximal effect)
Method in brief: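 PGC/ERR cells (2,000/well) plated 6 h, then compound-treated for 17.5 h at 37 C. Viability measured by CellTiter-Fluor fluorescence after 30 min at 37 C, multiplexed with the pathway assay.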

[8] = qHTS assay to identify small molecule agonists of the estrogen related receptor signaling pathway with the pleiotropic PPARgamma coactivator (PGC) from Tox21 10K library (AID 1224842); further: nearly all actives have a fitted effect of over 15% in size
Method in brief: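 Luminescence from One-Glo (30 min, room temperature) measured after PGC/ERR cells had 18 h at 37 C with pinned compound (23 nL in DMSO). Cells had been seeded at 2,000 per well and pre-incubated 6 h.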

[9] = biological target: Thyrotropin receptor (Homo sapiens) (UniProt P16473); assay: qHTS assay to identify small molecule agonists of the thyroid stimulating hormone receptor (TSHR) signaling pathway (AID 1224843; calls by dose curve; further: nearly all actives have a fitted effect of over 45% in size; further: potency means the concentration at half of the fitted maximal effect)
Method in brief: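 Screening of the Tox21 10K collection used HEK293 cells engineered with TSHR at 800 cells per well. After a 30-min room-temperature compound exposure, HTRF cAMP reagents were added and fluorescence recorded 1 h later.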

[10] = qHTS assay to identify small molecule agonists of the hypoxia (HIF-1) signaling pathway - cell viability counter screen (AID 1224844; calls by dose curve; further: nearly all actives have a fitted effect of over 50% in size; further: potency means the concentration at half of the fitted maximal effect)
Method in brief: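 HRE-bla ME-180 cells, 2,000/well in 0.5% dialyzed FBS medium, treated 17 h at 37C with compounds. Viability read in the same wells as the bla reporter, by CellTiter-Glo luminescence after 30 min at room temperature.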

[11] = qHTS assay to identify small molecule agonists of H2AX (AID 1224845; active means well fitted activation curve with a large enough effect in the signal ratio in the repeat runs, not every such curve was filed as active; the % refers to the signal ratio; further: potency means the concentration at half of the fitted maximal effect)
Method in brief: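 Phospho-H2AX Ser139 measured by HTRF (ex 320 nm; em 665 and 620 nm) after 24 hr antibody incubation. Compounds, 15 concentrations, 0.76% DMSO, were applied to CHO-K1 cells for 3hr at 37C before lysis.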

[12] = qHTS assay to identify small molecule agonists of H2AX - cell viability counter screen (AID 1224847; calls by dose curve; further: nearly all actives have a fitted effect of over 30% in size; further: potency means the concentration at half of the fitted maximal effect)
Method in brief: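 CHO-K1 wt, 1000 cells/well, o/n 37C; cpds 15 conc, 3 h 37C, 0.76% DMSO; CellTiter-Glo, 30 min RT, luminescence.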

[13] = qHTS assay to identify small molecule antagonists of the estrogen related receptor (ERR) signaling pathway from Tox21 library (AID 1224848); further: nearly all actives have a fitted effect of over 50% in size
Method in brief: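 Antagonist-mode screen of the Tox21 10K library in an NTP-provided ERR reporter cell line; 18 h compound exposure at 37 C, luminescence measured with ONE-Glo.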

[14] = qHTS assay to identify small molecule agonists of the estrogen related receptor (ERR) signaling pathway from Tox21 library (AID 1224849; calls by dose curve; further: nearly all actives have a fitted effect of over 15% in size); settings: ERR reporter cell line, ONE-Glo luciferase, 18 h; at 92.4 µM (top of the series) unless noted
Method in brief: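 ERR reporter cells (NTP line) pre-incubated 6 hours at 37 C, then exposed to compounds for 18 hours at 37 C. ONE-Glo luciferase luminescence was read after 30 minutes at room temperature.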

[15] = qHTS RealTime-Glo MT Cell Viability Assay in HepG2 cells - 24 hour (AID 1224867); further: nearly all actives have a fitted effect of over 50% in size; further: potency means the concentration at half of the fitted maximal effect
Method in brief: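 Compound treatment began 5 h after plating HepG2 cells (600/well) with NanoLuc luciferase and prosubstrate. Plates stayed at 37 C for 40 h; luminescence was captured at six time points, 0 h through 40 h.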

[16] = qHTS RealTime-Glo MT Cell Viability Assay in HEK293 cells - 32 hour (AID 1224868); further: nearly all actives have a fitted effect of over 50% in size; further: potency means the concentration at half of the fitted maximal effect
Method in brief: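 Quantitative high-throughput screen of the Tox21 10K library in HEK293: cells and RealTime-Glo reagents plated together, compound added at 5 h, luminescence monitored through 40 h at 37 C.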

[17] = A CellTox Green Cytotoxicity Assay to monitor cytotoxicity in HEK293 cells - 0 hour (AID 1224869); further: nearly all actives have a fitted effect of over 50% in size
Method in brief: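 HEK293 cells, 600/well, were preincubated 5 hours and then exposed to compounds at 37 C for up to 40 hours. A cell-impermeant cyanine dye staining dead-cell DNA was read by fluorescence at 0, 8, 16, 24, 32 and 40 h time points.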

[18] = qHTS RealTime-Glo MT Cell Viability Assay in HepG2 cells - 40 hour (AID 1224870); further: nearly all actives have a fitted effect of over 50% in size; further: potency means the concentration at half of the fitted maximal effect
Method in brief: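 Real-time viability: cells seeded at 600 per well together with NanoLuc and cell-permeant prosubstrate, compounds added after 5 h incubation. Luminescence tracked at 0, 8, 16, 24, 32 and 40 h of exposure.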

[19] = qHTS assay to identify small molecule agonists of the hypoxia (HIF-1) signaling pathway (AID 1224846; active means well fitted activation curve with a large enough effect in the signal ratio in the repeat runs, not every such curve was filed as active; the % refers to the signal ratio)
Method in brief: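 HRE-bla ME-180 beta-lactamase reporter cells in medium with 0.5% dialyzed FBS, pre-incubated 5 h then exposed to compounds 17 h at 37C, 5% CO2; reporter induction read with CCF4-AM FRET substrate.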

[20] = qHTS assay to identify small molecule antagonists of the estrogen related receptor signaling pathway with the pleiotropic PPARgamma coactivator (PGC) from Tox21 10K library (AID 1224841; call rule not given here)
Method in brief: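 PGC/ERR cell line, 2,000 cells/well, pre-incubated 6 hours at 37 C, then exposed to compounds for 18 hours at 37 C; luciferase read with One-Glo luminescence after 30 min at room temperature.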
On the % scale 0 is the no-effect control and ±100 the full control effect.

Sequence of Nuclear receptor subfamily 1 group I member 3 (Homo sapiens) (Q14994 whole entry, looked up): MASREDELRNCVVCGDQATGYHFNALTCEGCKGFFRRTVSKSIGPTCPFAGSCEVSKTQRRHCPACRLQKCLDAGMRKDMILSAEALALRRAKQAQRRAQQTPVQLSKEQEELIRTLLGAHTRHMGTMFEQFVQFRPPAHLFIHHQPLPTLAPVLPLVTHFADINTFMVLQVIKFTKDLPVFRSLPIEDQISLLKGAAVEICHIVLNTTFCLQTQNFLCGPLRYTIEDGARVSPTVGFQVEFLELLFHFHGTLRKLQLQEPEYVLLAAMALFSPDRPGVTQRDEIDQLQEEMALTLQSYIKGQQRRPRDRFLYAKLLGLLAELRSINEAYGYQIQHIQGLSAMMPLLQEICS
Sequence of Thyrotropin receptor (Homo sapiens) (P16473 whole entry, looked up): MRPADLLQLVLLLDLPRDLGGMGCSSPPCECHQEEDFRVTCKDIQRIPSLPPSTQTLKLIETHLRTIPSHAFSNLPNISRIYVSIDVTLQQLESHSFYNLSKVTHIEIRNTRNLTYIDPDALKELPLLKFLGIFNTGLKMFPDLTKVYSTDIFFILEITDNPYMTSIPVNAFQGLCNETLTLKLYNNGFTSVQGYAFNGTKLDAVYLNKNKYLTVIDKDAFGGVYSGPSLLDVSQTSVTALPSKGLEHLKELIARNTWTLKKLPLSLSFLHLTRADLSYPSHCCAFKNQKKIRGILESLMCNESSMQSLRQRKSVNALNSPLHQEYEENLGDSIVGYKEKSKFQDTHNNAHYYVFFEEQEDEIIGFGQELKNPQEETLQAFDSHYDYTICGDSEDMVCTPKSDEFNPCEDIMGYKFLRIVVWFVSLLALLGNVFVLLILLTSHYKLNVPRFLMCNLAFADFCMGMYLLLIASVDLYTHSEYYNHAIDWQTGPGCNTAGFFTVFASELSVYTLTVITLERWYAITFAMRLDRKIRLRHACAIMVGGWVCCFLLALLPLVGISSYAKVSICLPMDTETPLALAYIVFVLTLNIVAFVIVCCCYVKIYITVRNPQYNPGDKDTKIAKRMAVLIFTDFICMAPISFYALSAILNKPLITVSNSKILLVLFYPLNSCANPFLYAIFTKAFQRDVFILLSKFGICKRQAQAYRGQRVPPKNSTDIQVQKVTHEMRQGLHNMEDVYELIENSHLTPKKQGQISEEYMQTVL
Sequence of Luciferin 4-monooxygenase (Photinus pyralis) (P08659 whole entry, looked up): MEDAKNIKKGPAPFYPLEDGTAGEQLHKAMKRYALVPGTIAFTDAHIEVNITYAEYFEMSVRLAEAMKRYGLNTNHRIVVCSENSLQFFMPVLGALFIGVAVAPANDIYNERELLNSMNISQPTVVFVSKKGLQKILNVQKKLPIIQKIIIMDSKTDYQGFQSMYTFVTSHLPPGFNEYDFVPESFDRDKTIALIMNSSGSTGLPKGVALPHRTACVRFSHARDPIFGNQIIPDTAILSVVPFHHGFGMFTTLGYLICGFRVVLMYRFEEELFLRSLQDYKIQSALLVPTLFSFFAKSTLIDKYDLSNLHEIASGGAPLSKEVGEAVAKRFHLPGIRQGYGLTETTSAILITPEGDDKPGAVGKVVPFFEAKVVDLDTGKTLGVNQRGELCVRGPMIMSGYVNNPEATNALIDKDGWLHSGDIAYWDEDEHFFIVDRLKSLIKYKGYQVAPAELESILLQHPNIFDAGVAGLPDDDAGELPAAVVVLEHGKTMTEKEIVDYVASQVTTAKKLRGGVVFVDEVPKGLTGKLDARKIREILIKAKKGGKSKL

O=C1C=CC(=O)N1
active: Potency [1] 49.8 µM | Potency [2] 32.6 µM | Potency [3] 55.9 µM | Potency [4] 55.9 µM | Potency [5] 31.4 µM | Potency [7] 44.4 µM | Potency [9] 7.04 µM | Potency [10] 11.3 µM | Potency [11] 14.6 µM | Potency [12] 82.2 µM | Potency [15] 22.5 µM | Potency [16] 12.6 µM | Potency [18] 22.5 µM
inactive: Potency [6] | Potency [8] | Potency [13] | activity change, positive = activation [14] -71.7% | Potency [17]

CCCCCCCCCCCCCCCS(=O)(=O)Oc1ccccc1
inactive: Potency [1] | Potency [2] | Potency [3] | Potency [4] | Potency [5] | Potency [6] | Potency [7] | Potency [10] | Potency [11] | Potency [19] | Potency [12] | Potency [15] | Potency [16] | Potency [18]

COc1cc(-c2ccc(N=C=O)c(OC)c2)ccc1N=C=O
inactive: Potency [1] | Potency [2] | Potency [3] | Potency [4] | Potency [5] | Potency [6] | Potency [7] | Potency [20] | Potency [8] | Potency [10] | Potency [11] | Potency [12] | Potency [13] | activity change, positive = activation [14] -0.106% [at 42.5 µM] | Potency [15] | Potency [16] | Potency [17] | Potency [18]

CCC(N)(CO)CO
inactive: Potency [1] | Potency [2] | Potency [3] | Potency [4] | Potency [5] | Potency [6] | Potency [7] | Potency [20] | Potency [8] | Potency [10] | Potency [11] | Potency [19] | Potency [12] | Potency [13] | activity change, positive = activation [14] 6.45% | Potency [15] | Potency [16] | Potency [17] | Potency [18]

CCCCN(CCCC)C(=O)N(CCCC)CCCC
active: Potency [6] 30.6 µM
inactive: Potency [1] | Potency [2] | Potency [3] | Potency [4] | Potency [5] | Potency [7] | Potency [10] | Potency [11] | Potency [19] | Potency [15] | Potency [16] | Potency [17] | Potency [18]

CCOC(=O)/C=C(C)/C=C/C=C(C)/C=C/c1c(C)cc(OC)c(C)c1C
inactive: Potency [1] | Potency [2] | Potency [3] | Potency [4] | Potency [5] | Potency [6] | Potency [7] | Potency [9] | Potency [10] | Potency [11] | Potency [15] | Potency [18]

Cn1cc(C(=O)[C@@H]2CCc3nc[nH]c3C2)c2ccccc21
inactive: Potency [1] | Potency [2] | Potency [3] | Potency [4] | Potency [5] | Potency [6] | Potency [7] | Potency [8] | Potency [9] | Potency [10] | Potency [11] | Potency [12] | Potency [13] | activity change, positive = activation [14] -13.3% [at 42.5 µM] | Potency [15] | Potency [17] | Potency [18]
